# Test results: PubChem BioAssay (NCATS)
# Unmarked numbers belong to inactive results. Results filed as inconclusive are left out. Calls of active or inactive are those of the source. Unless noted, calls come from the whole dose curve; as a rule, active = well fitted curve in either direction with a large enough effect (not every such curve was filed as active); inconclusive = small, poorly fitted or top-dose-only effect, or another doubt; inactive = flat fitted curve, though single readings scatter.
# What was measured:
# [1] = biological target: Lysosomal acid glucosylceramidase (Homo sapiens) (UniProt P04062); assay: Glucocerebrosidase-p2 (AID 348; in the data active = potency below about 10 µM; note: potency is the fitted concentration of half-maximal effect); conditions: purified GBA, blue fluorogenic substrate, 40 min
# Outline: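 Compounds titrated from 0.6 nM upwards against 0.2 nM enzyme in pH 5.9 citric acid/KH2PO4, taurocholate, tween-20; blue fluorogenic substrate 80 uM, 40 min room temperature, stopped and read Ex 365/Em 440 for AC50.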
# [2] = AP1 Signaling Pathway (AID 357); conditions: ME-180 AP-1-bla reporter, EGF-induced, beta-lactamase ratio, 5 h; at 7.69 µM (top of the series) unless noted;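 note: ME-180 reporter cells stimulated with EGF at its EC50 level; % is set by controls: 0 for no effect and ±100 for the full control effect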
# Outline: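 Cells are seeded overnight, exposed to compound titrations and an EC50 level of EGF for 5 hours at 37 °C, then loaded with CCF4 dye for 2.5 hours. Beta-lactamase activity under the AP-1 element is read as a blue/green ratio.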
# [3] = biological target: Cytochrome P450 1A2 (Homo sapiens) (UniProt P05177); assay: p450-cyp1a2 (AID 410; calls by dose curve; note: potency is the fitted concentration of half-maximal effect;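 for activity change, negative = inhibition: -100% = full effect of reference inhibitor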); conditions: recombinant CYP1A2, luciferin-ME demethylation, luminescence; series mostly up to 11.4 µM
# Outline: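 20nM CYP1A2 with 100uM Luciferin-ME (at Km) in 100mM KPO4; compound preincubated 10 min, NADPH regeneration added, 60 min at room temperature. Luciferin quantified by luminescence after detection reagent; normalized to 57 uM furafylline.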
# [4] = NFAT Signaling Pathway (AID 444); conditions: Jurkat NFAT-bla M1, carbachol, beta-lactamase ratio, 5 h; at 7.69 µM (top of the series) unless noted;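 note: carbachol stimulus at about its EC50 of 1 µM final; % is set by controls: 0 for no effect and ±100 for the full control effect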
# Outline: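 Read-out: CCF4 FRET ratio (460 nm/530 nm) after 1 h RT dye loading, used for %activity and AC50 from titration series. Cells: Jurkat NFAT-β-lactamase/M1 line, treated with compound plus 1 uM carbachol for 5 h, 37 °C.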
# [5] = Stat Signaling Pathway (AID 446); conditions: ME-180 SIE beta-lactamase reporter, IL-6 stimulated, 5 h; at 7.69 µM (top of the series) unless noted;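 note: ME-180 cervical cancer cells given 40 pM IL-6 alongside compound; SIE-controlled beta-lactamase reporter measured as 460/530 nm FRET emission ratio; % is set by controls: 0 for no effect and ±100 for the full control effect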
# Outline: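 ME-180 SIE-bla cells; overnight plating; cpd + IL-6 40 pM, 5 h, 37 C; LiveBLAzer 2.5 h RT; 460/530 nm emission ratio. Normalized to 300 pM IL-6 and 125 nM JAK inhibitor controls.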
# [6] = biological target: Glucocorticoid receptor (Homo sapiens) (UniProt P04150); assay: GR-GFP Redistribution (AID 450;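 active = compounds whose dose series gives a full or clear partial fitted curve of increased nuclear translocation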; note: potency is the fitted concentration of half-maximal effect); conditions: U2OS GR-GFP nuclear translocation, laser cytometry, 2 h
# [7] = biological target: Glucocorticoid receptor (Homo sapiens) (UniProt P04150); assay: GR-EFC Redistribution (AID 451; calls by dose curve; note: potency is the fitted concentration of half-maximal effect); conditions: CHO-K1 GR-EFC translocation, beta-gal luminescence, 2 h
# Outline: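 Translocation of GR-ED fusion to nuclear EA restores b-gal, read by luminescence after 1 h room-temperature detection. Engineered CHO-K1 biosensor cells, 1,000/well, exposed 2 h at 37 C to titrations up to 46 uM final.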
# [8] = biological target: Mitogen-activated protein kinase 10 (Mus musculus) (UniProt Q61831); assay: JNK3 AlphaScreen Assay (AID 530); conditions: JNK3 lysate, c-Jun phosphorylation; series mostly up to 57.1 µM;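 note: kinase came from lysate of stimulated human HepG2 cells; signal reports phosphorylation of biotinylated GST-cJun 1-79 at Ser73 with 10 µM ATP; % is set by controls: 0 for no effect and ±100 for the full control effect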
# Outline: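 Compound titrations were preincubated 15 minutes at room temperature with substrate, antibody and pre-activated JNK3-containing HepG2 lysate. Reactions were started with 10 uM ATP and stopped with EDTA-containing bead buffer for AlphaScreen detection.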
# [9] = biological target: 3',5'-cyclic-AMP phosphodiesterase 4B (Homo sapiens) (UniProt Q07343); assay: qHTS Assay for Inhibitors of PDE-IV (AID 607; active = well fitted activation curve with a large enough effect in the main read-out, with a control signal flat, not every such curve was filed as active; note: % of control where 0% means no effect); conditions: HEK293 ACTOne CNG channel cells, membrane potential fluorescence; series mostly up to 22.9 µM
# Outline: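 ACTOne HEK293 cells carry a modified cAMP-gated CNG channel and express endogenous PDE4; plated 1000 cells/well, compounds up to 22.9 uM final. Membrane-potential dye fluorescence (ex 535/em 590) was read; parental cells received 10 uM forskolin + 100 uM RO 20-1724.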
# [10] = tested on: HIV-1 nucleocapsid protein NCp7 (binding to TG oligonucleotide); assay: HIV Nucleocapsid (AID 346; call rule not given here;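 note: potency is the fitted concentration of half-maximal effect; potency is for inhibitors that block NC binding and lower polarization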); conditions: HIV-1 NC / fluorescein-TGTGTGTG probe, fluorescence polarization
# Outline: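 10 nM TG4xF probe with 100 nM nucleocapsid protein in high-salt Hepes pH 7.5 (250mM NaCl) containing 1uM ZnCl2 and reducing agents. Compound inhibition of binding was read as fluorescein polarization after 1 hr at room temperature.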
# [11] = biological target: Cytochrome P450 3A4 (Homo sapiens) (UniProt P08684); assay: qHTS Assay for Activators of Cytochrome P450 3A4 (AID 885; active = well fitted activation curve with a large enough effect; note: nearly all actives have a fitted effect of over 65% in size); conditions: recombinant CYP3A4, Luciferin-PPXE luminescence, 60 min; series mostly up to 57.1 µM
# Outline: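 20nM CYP3A4 + 25uM Luciferin-PPXE (=KM), 200mM KPO4; cpd 10 min RT; NADPH regen, 60 min RT; stop w/ detection buffer, 20 min; luminescence. Normalized to 57 uM ketoconazole.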
# Sequence of 3',5'-cyclic-AMP phosphodiesterase 4B (Homo sapiens) (Q07343 whole entry, looked up): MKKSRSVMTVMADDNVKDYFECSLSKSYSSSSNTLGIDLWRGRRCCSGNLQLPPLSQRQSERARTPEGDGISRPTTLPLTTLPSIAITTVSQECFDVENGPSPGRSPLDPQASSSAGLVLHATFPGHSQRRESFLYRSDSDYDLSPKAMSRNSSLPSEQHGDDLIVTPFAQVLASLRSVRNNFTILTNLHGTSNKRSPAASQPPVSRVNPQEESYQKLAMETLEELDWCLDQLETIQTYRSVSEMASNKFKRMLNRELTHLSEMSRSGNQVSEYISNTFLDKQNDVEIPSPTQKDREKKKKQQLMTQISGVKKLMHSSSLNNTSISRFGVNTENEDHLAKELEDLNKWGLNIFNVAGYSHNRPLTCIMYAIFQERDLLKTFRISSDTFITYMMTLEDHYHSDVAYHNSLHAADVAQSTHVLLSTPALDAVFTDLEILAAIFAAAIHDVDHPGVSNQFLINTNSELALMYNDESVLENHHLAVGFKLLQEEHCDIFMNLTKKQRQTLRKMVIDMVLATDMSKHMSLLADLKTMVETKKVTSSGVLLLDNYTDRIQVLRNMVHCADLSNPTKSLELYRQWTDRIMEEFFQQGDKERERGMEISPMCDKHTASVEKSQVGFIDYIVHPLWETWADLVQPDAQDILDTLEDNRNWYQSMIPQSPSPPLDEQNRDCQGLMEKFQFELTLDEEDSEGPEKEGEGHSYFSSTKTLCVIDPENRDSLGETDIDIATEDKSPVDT
# Sequence of Glucocorticoid receptor (Homo sapiens) (P04150 whole entry, looked up, the tested form may be a part): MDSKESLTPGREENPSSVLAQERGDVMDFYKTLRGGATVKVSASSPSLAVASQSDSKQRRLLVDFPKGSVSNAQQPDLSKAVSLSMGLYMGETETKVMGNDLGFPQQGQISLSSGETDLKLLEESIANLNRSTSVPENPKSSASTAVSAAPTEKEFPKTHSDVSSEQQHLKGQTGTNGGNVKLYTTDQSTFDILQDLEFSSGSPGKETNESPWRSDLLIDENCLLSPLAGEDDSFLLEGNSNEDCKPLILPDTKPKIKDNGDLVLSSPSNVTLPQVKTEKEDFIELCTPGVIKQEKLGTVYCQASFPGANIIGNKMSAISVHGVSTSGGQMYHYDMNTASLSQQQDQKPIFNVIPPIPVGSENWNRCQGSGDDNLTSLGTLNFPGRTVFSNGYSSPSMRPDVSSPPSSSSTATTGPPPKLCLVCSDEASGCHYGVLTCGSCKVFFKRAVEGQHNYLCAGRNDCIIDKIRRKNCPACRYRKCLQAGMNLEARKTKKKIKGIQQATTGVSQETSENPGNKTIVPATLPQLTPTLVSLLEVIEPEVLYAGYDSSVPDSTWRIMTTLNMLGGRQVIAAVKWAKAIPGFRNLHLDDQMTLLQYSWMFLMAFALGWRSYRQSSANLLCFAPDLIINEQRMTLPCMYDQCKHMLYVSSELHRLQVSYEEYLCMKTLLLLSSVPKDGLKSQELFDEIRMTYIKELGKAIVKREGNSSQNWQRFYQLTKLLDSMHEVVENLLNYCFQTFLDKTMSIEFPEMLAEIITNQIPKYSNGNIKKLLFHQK
# Sequence of Cytochrome P450 1A2 (Homo sapiens) (P05177 whole entry, looked up): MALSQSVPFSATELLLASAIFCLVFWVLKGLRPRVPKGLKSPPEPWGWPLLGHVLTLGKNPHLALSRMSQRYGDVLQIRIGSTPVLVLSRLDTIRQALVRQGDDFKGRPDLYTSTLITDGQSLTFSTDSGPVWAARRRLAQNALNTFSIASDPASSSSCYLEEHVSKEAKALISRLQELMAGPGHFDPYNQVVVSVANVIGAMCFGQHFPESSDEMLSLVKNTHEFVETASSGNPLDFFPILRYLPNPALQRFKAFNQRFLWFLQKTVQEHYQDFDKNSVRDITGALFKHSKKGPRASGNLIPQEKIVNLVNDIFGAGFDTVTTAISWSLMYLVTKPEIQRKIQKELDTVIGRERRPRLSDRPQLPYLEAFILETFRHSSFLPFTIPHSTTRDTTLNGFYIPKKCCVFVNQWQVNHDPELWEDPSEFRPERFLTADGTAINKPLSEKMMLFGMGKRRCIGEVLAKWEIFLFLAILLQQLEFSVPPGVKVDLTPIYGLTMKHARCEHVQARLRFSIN
# Sequence of Lysosomal acid glucosylceramidase (Homo sapiens) (P04062 whole entry, looked up): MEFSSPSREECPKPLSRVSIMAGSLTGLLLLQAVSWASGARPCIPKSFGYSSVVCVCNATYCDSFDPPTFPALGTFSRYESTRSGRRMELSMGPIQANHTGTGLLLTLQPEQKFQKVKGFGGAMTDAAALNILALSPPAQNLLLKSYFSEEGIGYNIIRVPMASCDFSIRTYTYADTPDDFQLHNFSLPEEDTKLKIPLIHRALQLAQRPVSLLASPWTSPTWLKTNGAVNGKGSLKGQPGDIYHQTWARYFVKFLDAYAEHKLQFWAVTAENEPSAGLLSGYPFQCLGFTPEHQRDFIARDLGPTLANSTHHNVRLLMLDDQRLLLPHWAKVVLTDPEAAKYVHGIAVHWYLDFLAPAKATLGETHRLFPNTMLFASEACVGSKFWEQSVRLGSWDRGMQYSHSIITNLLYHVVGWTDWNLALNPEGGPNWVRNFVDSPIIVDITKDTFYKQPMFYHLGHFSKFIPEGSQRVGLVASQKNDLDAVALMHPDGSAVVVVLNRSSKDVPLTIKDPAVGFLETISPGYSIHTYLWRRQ
# Sequence of Cytochrome P450 3A4 (Homo sapiens) (P08684 whole entry, looked up): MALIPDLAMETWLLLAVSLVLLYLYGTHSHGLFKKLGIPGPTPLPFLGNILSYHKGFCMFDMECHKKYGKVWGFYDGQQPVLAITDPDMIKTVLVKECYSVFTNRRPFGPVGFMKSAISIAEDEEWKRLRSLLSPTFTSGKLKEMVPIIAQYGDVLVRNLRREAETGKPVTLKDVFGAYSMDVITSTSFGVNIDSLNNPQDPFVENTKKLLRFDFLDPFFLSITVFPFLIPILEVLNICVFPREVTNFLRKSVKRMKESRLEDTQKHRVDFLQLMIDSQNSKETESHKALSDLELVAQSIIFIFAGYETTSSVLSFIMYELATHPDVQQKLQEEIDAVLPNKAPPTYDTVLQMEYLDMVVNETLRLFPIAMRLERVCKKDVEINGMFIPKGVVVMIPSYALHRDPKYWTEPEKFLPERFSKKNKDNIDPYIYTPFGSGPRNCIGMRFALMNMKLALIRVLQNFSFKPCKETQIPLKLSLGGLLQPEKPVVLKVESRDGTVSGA
Compound,Potency [1] [µM],"activity change, negative = inhibition [2] [%]",Potency [3],"activity change, negative = inhibition [4] [%]","activity, negative = inhibition [5] [%]",Potency [6] [µM],Potency [7] [µM],"activity change, negative = inhibition [8]",outcome [9],Potency [10] [µM],Potency [8],Potency [11],"activity change, negative = inhibition [3]"
CSCC[C@@H](N)P(C)(=O)O,> 11.4,10.2,inactive,2.01,13.5,> 46,> 9.22,0.585% [at 11.4 µM],inactive,,,,
Clc1ccccc1-c1cncnc1NCc1cccs1,,,,,,,,,,> 20,,,
COc1ccc(CNc2ncncc2-c2ccc3c(c2)OCO3)c(OC)c1,,,,,,,,,,> 20,,,
NCCCN1CCN(c2ccccc2)CC1,> 11.4,2.17,inactive,-2.83,5.73,> 46,> 9.22,-2.39% [at 11.4 µM],inactive,,,,
N#Cc1cccc(NC(=O)N2CCCC3(CCN(C(=O)Oc4ccccc4)CC3)C2)c1,> 11.4,-22.4,15.8 µM (active),,-12.1,,,,inactive,> 20,inactive,inactive,
C[C@]1(O)CC[C@H]2[C@@H]3[C@@H](O)CC4=CC(=O)CC[C@@]4(C)[C@H]3CC[C@]21C,> 11.4,1.55,,6.38,-1.92,> 46,> 9.22,-3.1% [at 11.4 µM],inactive,,,,1.4% [at 2.29 µM]
COC(=O)[C@H]1C(=O)[C@H](C(=O)OC)[C@@H]2CC[C@H]1N2C,> 11.4,12.9,0.794 µM (active),11.3,7.99,> 46,> 9.22,4.63% [at 11.4 µM],inactive,,,,
